Glyco luc inh: N-linked glycosylation inhibition | reporter increase, % at 12.5 µM | D54 ERlucT glycosylation luciferase reporter, 24 h; percent of 100 nM tunicamycin response | actives 0.23% (n = 360,000);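 active = mean luciferase reporter signal, scaled so untreated is 0 and the glycosylation-blocking control 100, at or above a set limit in every replicate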;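 note: luciferase carries N-glycosylation sites so blocking glycosylation raises the light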
NSD2 HMT inh: inhibitors of human histone methyltransferase NSD2; O96028; NSD2 peptide methylation, AlphaScreen, 120 min; AID 743445; actives 0.54% (n = 310,000); inhibition, % at 12.5 µM; in the data active = inhibition above about 50%
ATG4B inhibitor: ATG4B (human) cysteine protease inhibition; ATG4B cleavage of LC3-PLA2, NBD-HPC fluorescence, 1 h; inhibition, % at 8.33 µM; actives 0.51% (n = 340,000); in the data active = inhibition above about 40%
CaV13 FRET inh: Primary screen for inhibitors of IQ motif and Ca2+-dependent inactivation inhibitor domain binding in CACNA1D, Förster resonance energy transfer in living cells, …; HEK cells, CFP/YFP FRET ICDI-IQ, plate reader, 10 min; percent FRET-ratio fall versus neutral wells; inhibition, % at 12.3 µM; actives 0.098% (n = 340,000); AID 743397;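 active = mean replicate inhibition of at least 30% and at least 1% of replicates passing that level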
DSG3 Ab inh: inhibitors of pemphigus antibody binding to human desmoglein-3. P32926. DSG3-coupled beads, scFv-anti-DSG3-GFP binding, flow cytometry; stronger effect = lower value. binding (percent of control), % at 10 µM. actives 0.48% (n = 310,000);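 active = binding more than 3 SD below its plate's average and above zero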;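 note: hits lower antibody fragment binding to DSG3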
Vif inh: inhibitors of HIV Vif; AID 602346; actives 0.35% (n = 340,000); HEK293T cells, Vif self-association by quenched fluorescence, imaging, 24 h; inhibition, % at 7.49 µM; in the data active = inhibition above about 50%, passing the limit was not always enough
Alpha artifact: interferes with AlphaScreen signal, flagging NSD2 false positives | shares compounds with NSD2 HMT inh | AlphaScreen artifact counterscreen, preloaded methylated H4 peptide | actives 9.4% (n = 1,500) | AC35, µM (doses to about 10 µM); call rule not given here
Large screens that a line does not name were inactive (follow-up assays come after a bar, where shown). In the library only some 1.9% were active in any assay of this set; here they are far more common.

COc1cc(O)c2c(c1)OC(c1ccc(O)cc1)CC2=O (stereo not drawn)	none (no result: NSD2 HMT inh, CaV13 FRET inh)
COc1ccc(/C=C(\C#N)C(=O)Nc2cccc3ncccc23)cc1OC	none
Cc1ccc(-c2cc(C(=O)N/N=C/c3ccccc3)n[nH]2)o1	NSD2 HMT inh 122 | Alpha artifact inactive
COc1cc(OC)c(-c2c3cc(O)c(=O)cc-3oc3cc(O)c(O)cc23)cc1OC	NSD2 HMT inh 143 | Alpha artifact 0.85µM
CC1(C)C=C2C(=NN(c3ccccc3)C(N)=C2C#N)CO1	NSD2 HMT inh 100 | Alpha artifact inactive
C[C@@]12CCC=C[C@H]1[C@H](c1ccc3ccccc3c1)N(Cc1ccccc1)C2=O	none (no result: NSD2 HMT inh)
Cn1c2ccccc2c2ccc3c(c21)C(=O)C=CC3=O	Glyco luc inh inconclusive
CCCc1cc(=O)oc2cc(C)cc(OCC(=O)NCC(O)c3ccccc3)c12 (stereo not drawn)	none
COCCNC(=O)CN(C(=O)CCC(=O)Nc1nccs1)c1ccc2c(c1)OCO2	NSD2 HMT inh 67.3 (no result: DSG3 Ab inh) | Alpha artifact inactive
CCN(CC)CCCn1c(=S)[nH]c2ncccc2c1=O	NSD2 HMT inh 55 | Alpha artifact inactive
CCOC(=O)Cn1cc(/C=N/N2C(=O)C3C4C=CC(C4)C3C2=O)c2ccccc21 (stereo not drawn)	none
Cc1ccc(NC(=S)Nc2cccc3cnccc23)cc1	NSD2 HMT inh 101 | Alpha artifact inactive
Cc1cc([N+](=O)[O-])ccc1NC(=O)COc1nsnc1N1CCOCC1	none (no result: DSG3 Ab inh)
CC(=O)Nc1ccc(NC2=C/C(=N/S(=O)(=O)c3cccs3)c3ccccc3C2=O)cc1	NSD2 HMT inh 83 (no result: DSG3 Ab inh) | Alpha artifact inactive
Cc1cc2c(cc1C)N1C(=N)/C(=C\c3coc4ccccc4c3=O)C(=O)N=C1S2	none (no result: Glyco luc inh, ATG4B inhibitor, CaV13 FRET inh, DSG3 Ab inh, Vif inh)
O=C(O)c1ccc(NS(=O)(=O)c2ccc3c(c2)C2C=CCC2C(c2ccccc2F)N3)cc1 (stereo not drawn)	NSD2 HMT inh 159 | Alpha artifact inactive
Cc1noc(N)c1C1(O)C(=O)Nc2c(Cl)cc(Cl)cc21 (stereo not drawn)	none
Cc1cccc(-n2c(Cn3nc(C)c([N+](=O)[O-])c3C)n[nH]c2=S)c1	NSD2 HMT inh 125 (no result: CaV13 FRET inh) | Alpha artifact inactive
CC(=O)c1cc(O)c2ccccc2c1O	NSD2 HMT inh 79 | Alpha artifact inactive
Cc1ccn2c(=O)nc(SCC(=O)c3ccc(Cl)cc3)nc2c1	none
Cc1sc2nc[nH]c(=O)c2c1-c1ccc(F)cc1	none
CCCc1cc(=O)[nH]c(SCc2cc(=O)oc3cc(C)c(C(C)C)cc23)n1	NSD2 HMT inh 78 | Alpha artifact inactive
O=C1C=C(Nc2ccc(Cl)cc2)CC(c2ccco2)C1 (stereo not drawn)	none
COc1ccc(N/C=C2\CCc3ccccc3C2=O)cc1	NSD2 HMT inh 95 | Alpha artifact inactive
O=C(Nc1ccccc1-c1ccccc1)C1CCCCC1	none
O=[N+]([O-])c1ccc(-[n+]2nc(-c3ccccc3)nn2-c2ccccc2)cc1	NSD2 HMT inh 81 | Alpha artifact 0.91µM
O=S(=O)(c1cccs1)N1CCN(c2ncccn2)CC1	none
Oc1cccc(C=NCc2ccccc2)c1	NSD2 HMT inh 159 (no result: Glyco luc inh, Vif inh) | Alpha artifact inactive
CCCc1cc(=O)oc2cc(OCC(=O)NCc3ccccn3)ccc12	none
COc1ccc(C2/C(=C(\O)c3cccc(OC)c3)C(=O)C(=O)N2c2ccccn2)cc1 (stereo not drawn)	NSD2 HMT inh 116 | Alpha artifact inactive
Cc1cc(S(=O)(=O)NCc2cccnc2)ccc1F	NSD2 HMT inh 59 | Alpha artifact inactive
CCc1ccc2nc(SCC(=O)NCC3CCCO3)c(C#N)cc2c1 (stereo not drawn)	none
Oc1cc2c(cc1O)[C@H]1c3ccc(O)c(O)c3OC[C@@]1(O)C2	NSD2 HMT inh 109 | Alpha artifact 4µM
O=C(NCc1cccc(Cl)c1)NC(=O)c1csc([N+](=O)[O-])c1	none
O=C(CN(C1CCCCC1)S(=O)(=O)c1ccccc1)N1CCCC1	none (no result: CaV13 FRET inh)
Oc1ccc(-c2cn3c(n2)SCC3)cc1O	NSD2 HMT inh 105.1 (no result: DSG3 Ab inh) | Alpha artifact 8.08µM
CCN(CC)CCCN(Cc1cc2ccc(C)c(C)c2[nH]c1=O)C(=O)NC1CCCCC1	NSD2 HMT inh 63 | Alpha artifact inactive
O=C(NNC(=O)c1ccc(Cl)cc1Cl)c1csc(-c2cccnc2)n1	none
COc1cccc(NC(=O)NCCCSC2CCCCC2)c1	none
COc1ccc(NS(=O)(=O)c2cccc(C(=O)N3CCCCCC3)c2)cc1	NSD2 HMT inh 64 | Alpha artifact inactive
COCCCNC1=C(Cl)C(=O)c2ccccc2C1=O	NSD2 HMT inh 67.6 | Alpha artifact inactive
O=C(OCC(=O)c1ccc(S(=O)(=O)N2CCCC2)cc1)C1=COCCO1	none (no result: NSD2 HMT inh, CaV13 FRET inh, DSG3 Ab inh)
CCc1nc(SCC(=O)c2ccc3c(c2)OCCO3)c2ccccc2n1	Glyco luc inh inconclusive
CCn1c(CCCNC(=O)c2ccc(F)cc2)nc2ccccc21	none (no result: NSD2 HMT inh)
O=[N+]([O-])c1ccc(-c2cccnc2)cc1	NSD2 HMT inh 158.3 | Alpha artifact inactive
COc1ccc(-n2nnnc2CNC(=O)C2CC(=O)N(c3ccc(F)cc3)C2)cc1 (stereo not drawn)	none (no result: ATG4B inhibitor)
CN(C)c1cc(N/N=C\c2ccccc2)nc(N(C)C)n1	NSD2 HMT inh 103 | Alpha artifact inactive
CCC(=O)N1CCN(c2ccc(Cl)cc2NC(=O)c2ccc(Br)o2)CC1	NSD2 HMT inh 119 | Alpha artifact inactive
CN(C)CCCN1C(=O)c2cccc3c([N+](=O)[O-])ccc(c23)C1=O	Glyco luc inh 57, NSD2 HMT inh 71 | Alpha artifact inactive
COc1ccc(NC(=O)CN(c2ccc([N+](=O)[O-])cc2)S(=O)(=O)c2ccccc2)cc1	none
CCN1CCCC1CNC(=O)c1ccc2c(c1)N(Cc1cccc(Cl)c1)C(=O)c1ccccc1S2(=O)=O (stereo not drawn)	NSD2 HMT inh 58 | Alpha artifact inactive
COc1ccc(CCC(=O)Nc2ccc(S(=O)(=O)Nc3nccc(C)n3)cc2)cc1	NSD2 HMT inh 76, Vif inh inconclusive | Alpha artifact inactive
O=c1c2ccccc2sc2nc(CCl)nn12	none
Cn1nnc(NC(=O)c2ccc(Br)o2)n1	none
COc1ccc(C2N3CC4(C)CN2CC(C)(C3)C4O)cc1OC (stereo not drawn)	none
CCN(CC)Cc1cc(O)c(CN(CC)CC)cc1O	NSD2 HMT inh 100 | Alpha artifact inactive
CCn1cc(C2=NC(CCSC)CO2)c2ccccc21 (stereo not drawn)	none

Screening results from PubChem.
